Results published in PubChem BioAssay.
Results filed as inconclusive are left out. Active and inactive are the calls of the source. Unless noted, no cut-off is given here; in the data, nearly all actives have AC50 up to about 30 µM.

Tests used:
[1] = viability loss in pontine glioma line – cell-based, SU-DIPG-XIII, MIPE4.0, CellTiter-Glo, qHTS, dose response (AID 1347061; cut-off not given, nearly all actives have AC50 up to about 37 µM;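 note: cells exposed to compound for 48 hours before readout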); settings: CellTiter-Glo ATP luminescence
[2] = viability loss in pontine glioma line – cell-based, JHH-DIPG-1, MIPE4.0, CellTiter-Glo, qHTS, dose response (AID 1347062; cut-off not given, nearly all actives have AC50 up to about 27 µM;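 for AC50: cells exposed to compound for two days before readout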); settings: JHH-DIPG-1 viability, CellTiter-Glo ATP luminescence
[3] = viability loss in pontine glioma line – cell-based, SU-DIPG-IV, MIPE4.0, CellTiter-Glo, qHTS, dose response (AID 1347063); settings: CellTiter-Glo ATP luminescence;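 note: compound exposure lasted 48 hours before the viability readout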
[4] = viability loss in pontine glioma line – cell-based, SU-DIPG-XIII, MIPE5.0, CellTiter-Glo, qHTS, dose response (AID 1347064; cut-off not given, nearly all actives have AC50 up to about 23 µM); settings: CellTiter-Glo ATP luminescence
[5] = JHH-DIPG-1 glioma cell viability, MIPE5.0 library, CellTiter-Glo luminescence, qHTS (AID 1347067; cut-off not given, nearly all actives have AC50 up to about 26 µM;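 note: cells exposed to compound for 48 hours before readout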); settings: JHH-DIPG-1 glioma viability, CellTiter-Glo ATP luminescence
[6] = growth inhibition of DIPG cells – cell-based, MIPE5.0 library, qHTS (AID 1347068; cut-off not given, nearly all actives have IC50 up to about 30 µM); settings: SU-DIPG-XXV viability
[7] = growth inhibition of DIPG cells – cell-based, MIPE4.0 library, CellTiter-Glo luminescence, qHTS (AID 1347066); settings: SU-DIPG-VI viability, CellTiter-Glo ATP luminescence;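 note: cells exposed to compound for 48 hours before readout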
[8] = viability loss in pontine glioma line – cell-based, SU-DIPG-XXV, MIPE5.0, CellTiter-Glo, qHTS, dose response (AID 1347065; cut-off not given, nearly all actives have AC50 up to about 26 µM;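 note: cells exposed to compound for 48 hours before ATP readout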); settings: CellTiter-Glo ATP luminescence
[9] = viability loss with induced miR-34 in A549 – imaging, A549 dox-inducible miR-34, nuclei and caspase counts, primary screen (AID 1347080;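 active = compounds whose cell count with miR-34 switched on is under 0.7 times the count with it off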); settings: A549 miR-34 inducible, Hoechst nuclei count, 48 h
[10] = MELAS cybrid and Rieske KO viability enhancers – cell-based, MELAS cybrids, Rieske KO mouse fibroblasts, CellTiter-Glo, primary screen (AID 1508586;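 active = mean z-score across replicates of 1.96 or higher in either the MELAS or the Rieske mutant cell line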;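 note: z relative to plate mean and SD of compound and empty wells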); settings: low glucose
[11] = stronger effect = lower value, cell number ratio, induced over uninduced
[12] = measured here: relative caspase fold change +Dox/-Dox
[13] = measured here: total cells with miR-34 induction, stronger effect = lower value
[14] = measured here: total cells without miR-34 induction

O=C(O)c1cc(O)c2c(c1)C(=O)c1cccc(O)c1C2=O
outcome [1]: inactive | outcome [2]: inactive | outcome [3]: inactive | outcome [4]: inactive | outcome [5]: inactive | outcome [6]: inactive

COC1=C2C[C@@H](C)C[C@H](OC)[C@H](O)[C@@H](C)/C=C(\C)[C@H](OC(N)=O)[C@@H](OC)/C=C/C=C(\C)C(=O)NC(=CC1=O)C2=O
AC50 [1]: 0.372 µM (active) | AC50 [2]: 0.296 µM (active) | AC50 [3]: 0.526 µM (active) | AC50 [7]: 2.35 µM (active)

Cc1cc(-c2nnc3n2CCCCC3)c(C)n1-c1ccccc1
outcome [1]: inactive | outcome [2]: inactive | outcome [3]: inactive | outcome [7]: inactive

CC(C)C(=O)Oc1ccc(CO)cc1[C@H](CCN(C(C)C)C(C)C)c1ccccc1
outcome [1]: inactive | outcome [2]: inactive | outcome [3]: inactive | outcome [7]: inactive

CC(C)(C)COc1ccc(-n2cc(C(=O)O)cn2)cc1C#N
outcome [1]: inactive | outcome [2]: inactive | outcome [3]: inactive | outcome [8]: inactive | outcome [7]: inactive | outcome [6]: inactive

Clc1cccc(-c2nnnn2Cc2cccnc2)c1Cl
outcome [1]: inactive | outcome [2]: inactive | outcome [3]: inactive | outcome [7]: inactive

COc1ccc2cc([S+]([O-])Cc3ncc(C)c(OC)c3C)nc2c1
outcome [1]: inactive | outcome [2]: inactive | outcome [3]: inactive | outcome [7]: inactive

CN1[C@@H]2CC(OC(=O)[C@@H](CO)c3ccccc3)C[C@H]1[C@H]1O[C@H]12 (some centres undefined)
outcome [1]: inactive | outcome [2]: inactive | outcome [3]: inactive | outcome [7]: inactive

CCCCCCCCCCCCCC(=O)N[C@H](CO)[C@H](O)c1ccc([N+](=O)[O-])cc1
outcome [1]: inactive | AC50 [2]: 2.96 µM (active) | AC50 [3]: 4.69 µM (active) | AC50 [8]: 18.6 µM (active) | fold change [9, 11]: 0.96 (inactive) | fold change [9, 12]: 0.781 | cell count [9, 13]: 6010 | cell count [9, 14]: 6250

Cc1nc2c([nH]1)CCN(C(=O)c1ccc(NC(=O)c3ccccc3-c3ccccc3)cc1)c1ccccc1-2
outcome [1]: inactive | outcome [2]: inactive | outcome [3]: inactive | outcome [4]: inactive | outcome [7]: inactive | outcome [5]: inactive | outcome [6]: inactive | fold change [9, 11]: 0.926 (inactive) | fold change [9, 12]: 0.734 | cell count [9, 13]: 8050 | cell count [9, 14]: 8690 | z-score ([10]; MELAS cybrid survival, CellTiter-Glo 48 h, stronger effect = higher value): -0.466 (inactive) | z-score ([10]; Rieske KO mouse fibroblast survival, CellTiter-Glo 72 h): 0.668

Nc1ncnc2c1ncn2[C@@H]1O[C@@H](CO)[C@H](O)[C@@H]1O
outcome [1]: inactive | outcome [2]: inactive | outcome [3]: inactive | outcome [7]: inactive

CCCCCNC(=O)N1CCC(CN(Cc2ccc(Cl)cc2)Cc2ccc([N+](=O)[O-])s2)C1 (centres undefined)
outcome [1]: inactive | outcome [2]: inactive | AC50 [3]: 23.5 µM (active) | AC50 [8]: 29.5 µM (active) | AC50 [5]: 23.5 µM (active)

CN(C)c1nc(Cc2ccc(NC(=O)c3ccc(C(F)(F)F)cc3)cc2)nc(N(C)C)c1CC(=O)O
outcome [1]: inactive | outcome [2]: inactive | outcome [3]: inactive | outcome [7]: inactive

Nc1nc(=O)n([C@H]2CSC(CO)O2)cc1F (some centres undefined)
outcome [1]: inactive | outcome [2]: inactive | outcome [3]: inactive | outcome [7]: inactive

C=C1C[C@@]2(O)O[C@@]3(C[C@H]2C(C)C)[C@@H](C)CC[C@@H]13
outcome [1]: inactive | outcome [2]: inactive | outcome [3]: inactive | outcome [4]: inactive | outcome [7]: inactive | outcome [6]: inactive

CN[C@H]1[C@H](O[C@@H]2[C@H](O[C@@H]3[C@@H](O)[C@@H](O)[C@@H](N=C(N)N)[C@@H](O)[C@H]3N=C(N)N)O[C@H](C)[C@@]2(O)C=O)O[C@@H](CO)[C@@H](O)[C@H]1O
outcome [1]: inactive | outcome [2]: inactive | outcome [3]: inactive | outcome [7]: inactive

Nc1n[nH]c2nnc(-c3c(-c4ccccc4)nn4ccccc34)cc12
AC50 [1]: 20.9 µM (active) | AC50 [2]: 20.9 µM (active) | AC50 [3]: 0.209 µM (active) | outcome [8]: inactive | AC50 [7]: 2.96 µM (active) | outcome [5]: inactive | outcome [6]: inactive

Cc1cnn(C)c1C(=O)Nc1cc(Nc2ccc3c(/C=C/c4ccccn4)n[nH]c3c2)ccc1F
AC50 [1]: 13.2 µM (active) | AC50 [2]: 18.7 µM (active) | AC50 [3]: 14.8 µM (active) | AC50 [7]: 18.7 µM (active)

CC(C)(C)OC(=O)N[C@H]1CCCCC/C=C\[C@@H]2C[C@@]2(C(=O)NS(=O)(=O)C2CC2)NC(=O)[C@@H]2C[C@@H](OC(=O)N3Cc4cccc(F)c4C3)CN2C1=O
outcome [1]: inactive | outcome [2]: inactive | outcome [3]: inactive | outcome [4]: inactive | outcome [7]: inactive | outcome [6]: inactive

Cc1ccnc(NS(=O)(=O)c2ccc(NC(=O)Nc3ccc(S(=O)(=O)Nc4nccc(C)n4)cc3)cc2)n1
outcome [1]: inactive | AC50 [2]: 2.64 µM (active) | AC50 [3]: 14.8 µM (active) | outcome [8]: inactive | outcome [7]: inactive | outcome [5]: inactive | outcome [6]: inactive

CC(C)(O)Cn1c(NC(=O)c2ccc(-c3cn[nH]c3)s2)nc2cc(CN3CCOCC3)ccc21
AC50 [1]: 2.64 µM (active) | AC50 [2]: 0.743 µM (active) | AC50 [3]: 1.48 µM (active) | AC50 [7]: 2.64 µM (active)

CCC(C)CCCCC(=O)N[C@@H](CCN)C(=O)NC(C(=O)N[C@H](CCN)C(=O)N[C@@H]1CCNC(=O)C([C@@H](C)O)NC(=O)[C@@H](CCN)NC(=O)[C@@H](CCN)NC(=O)[C@@H](CC(C)C)NC(=O)[C@H](Cc2ccccc2)NC(=O)[C@H](CCN)NC1=O)[C@@H](C)O (some centres undefined)
outcome [1]: inactive | outcome [2]: inactive | outcome [3]: inactive | outcome [8]: inactive | outcome [7]: inactive | outcome [5]: inactive | outcome [6]: inactive
